Where “and” joins values, the source holds several entries; their conditions need not be identical. Equal entries are not always repeated.
assay: inhibitors of T. brucei MetRS aminoacylation, late-stage follow-up, biochemical, radioactivity, round 1 (AID 743060); settings: purified enzyme, radiolabel aminoacylation, scintillation, 2 h; at 1 µM; stronger effect = higher value

| Compound | inhibition |
| --- | --- |
| O=C(NCc1nc2ccccc2[nH]1)C1=C[C@H](c2ccc3c(c2)OCO3)C[C@H](OCCCCO)O1 | 5.68% |
| Cc1ccc2[nH]c3nc(SCC(=O)Nc4ccc(C(F)(F)F)cc4)nnc3c2c1 | 21.3% |
| O=C(Cn1cc(C(=O)C(=O)N2CCOCC2)c2ccccc21)NCc1ccccc1 | -0.16% |
| O=C1CC(N(CCc2ccccc2)C(=S)Nc2ccccc2)C(=O)N1c1ccc(Br)cc1 (stereo not given) | 84.2% |
| CCN(CC)C(=O)C(=O)c1cn(CC(=O)N2CCCc3ccccc32)c2ccccc12 | -9.56% |
| O=C(CC=NOCc1ccc([N+](=O)[O-])cc1)Nc1ccc(Cl)cc1 | 28.6% |
| O=C(NCCc1nc2ccccc2[nH]1)c1ccc(Cl)cc1Cl | 61.9% |
| COc1ccccc1NC(=O)Cn1cc(C(=O)C(=O)N2CCOCC2)c2ccccc21 | -14.4% |
| CC(=O)c1ccc(N2CCN(C(=O)CCCn3c(=O)[nH]c4ccc(Br)cc4c3=O)CC2)cc1 | 68.1% |
| O=C(Cn1cc(C(=O)C(=O)N2CCOCC2)c2ccccc21)NCC1CCCO1 (stereo not given) | -3.8% |
| Brc1cnc2nc(SCc3nc4ccccc4[nH]3)[nH]c2c1 | 23.7% |
| CCN(CCc1nc2ccc(C)cc2[nH]1)C(=O)c1ccc2ncccc2c1 | -4.55% |
| O=C(CC(=O)Nc1cccc(Cl)c1)NN=Cc1ccccc1 | 28.2% |
| O=C(CN1CCSC1=NCc1ccccc1)c1ccc(Cl)c(Cl)c1 | -1.95% |
| O=C(Nc1ccc(F)c(Cl)c1)C1CC(=O)n2c(nc3ccccc32)N1 (stereo not given) | 44.9% and 55.3% |
| COc1ccc(NC(=O)C2CC(=O)n3c(nc4ccccc43)N2)cc1 (stereo not given) | -18.5% |
| O=C(NCc1nc2ccccc2[nH]1)C1=C[C@@H](c2ccccc2)C[C@@H](OCc2ccc(CO)cc2)O1 | 44.6% |
| Oc1c(Cl)cc(Cl)cc1CNc1nc2ccccc2[nH]1 | 88.3% |

| Compound | inhibition |
| --- | --- |
| O=C(Cn1cc(C(=O)C2CC2)c2ccccc21)Nc1cccc(C(F)(F)F)c1 | 3.65% |
| CCN(C(=O)Cn1cc(C(=O)C(=O)N2CCOCC2)c2ccccc21)c1ccccc1 | -19.2% |
| Cc1cccc2[nH]c(CCN(C)C(=O)c3cccc(C4CCNC4)c3)nc12 (stereo not given) | -7.8% |
| O=C(CSc1nnc2c(n1)[nH]c1ccc(Br)cc12)NCc1ccccc1 | 79.8% |
| O=C(NCc1nc2ccccc2[nH]1)C1=C[C@H](c2ccc(Br)cc2)C[C@H](OCc2ccc(CO)cc2)O1 | 50.3% |
| Clc1ccc(OCCSCc2nc3ccccc3[nH]2)cc1 | -2.58% |
| O=C(C[C@H]1C(=O)N(Cc2ccccc2)C[C@@H]1c1ccc(Br)cc1)Nc1ccc(Br)cc1 | 55.7% |
| O=C(Cn1cc(C(=O)C(=O)N2CCOCC2)c2ccccc21)Nc1cccc(C(F)(F)F)c1 | 87.5% |
| CC(=O)N(CCc1ccccc1)C1CC(=O)N(c2ccc(Cl)cc2)C1=O (stereo not given) | -16.2% |
| COc1cccc(NC(=O)C2CC(=O)n3c(nc4ccccc43)N2)c1 (stereo not given) | 5.53% |
| CC(CC(=O)Nc1cccc(Br)c1)=NNC(=O)c1ccc(O)cc1O | 36.5% |
| Cc1ccc(C(=O)NCCc2nc3ccccc3[nH]2)cc1[N+](=O)[O-] | 35.7% |
| COc1ccc(CNC(=O)CSc2nnc3c(n2)[nH]c2ccc(F)cc23)cc1 | 47.5% |
| O=C(Cn1cc(C(=O)C(=O)N2CCCC2)c2ccccc21)Nc1ccccc1 | -5.78% |
| CCCCn1c(CCNC(=O)c2ccc(F)cc2)nc2ccccc21 | 4.87% |
| CCO[C@@H]1OC(C(=O)NCc2nc3ccccc3[nH]2)=C[C@H](c2ccc(Br)cc2)[C@H]1CCCO | 6.72% |
| CC1Cc2ccccc2N1C(=O)Cn1cc(C(=O)C(=O)N2CCOCC2)c2ccccc21 (stereo not given) | -6.83% |
